From PubChem
F508del corr: CFTR F508del correction in bronchial cells; activity (quench increase), % at 7.58 µM; AID 720511; CFBE cells, YFP halide quenching; stimulated with forskolin plus potentiator P3; % fluorescence drop versus neutral controls; actives 0.36% (n = 350,000);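 active = mean added fluorescence quench of at least 8% versus neutral control, with both replicates also reaching 8%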;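 note: cells transiently co-express mutant CFTR-F508del with the halide-sensitive YFP; corrector assay measuring rescue of mutant channel to the surface after 24 h compound exposure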
ARNT TACC3 PPI: disruptors of human ARNT/TACC3 interaction; Q9Y6A5; AlphaScreen His-ARNT PAS-B/GST-TACC3 binding, luminescence; TACC3 fragment carries E629A point mutation; inhibition, % at 9.99 µM; actives 0.66% (n = 390,000); AID 623870;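 active = mean inhibition of replicates at least 50% and at least half of replicates each reaching 50%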
ERAP1 inh: ERAP1 (human) enzyme inhibition | Q9NZ08 | actives 0.15% (n = 340,000) | AID 652197 | inhibition, % at 10.7 µM | recombinant ERAP1, Leu-AMC fluorescence, 60 min;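 active = mean replicate inhibition of at least 30%, or all replicates individually reaching that 30% level; inactive = mean below 30% and not every replicate reaching it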
Target sequence (Q9NZ08 whole entry, looked up): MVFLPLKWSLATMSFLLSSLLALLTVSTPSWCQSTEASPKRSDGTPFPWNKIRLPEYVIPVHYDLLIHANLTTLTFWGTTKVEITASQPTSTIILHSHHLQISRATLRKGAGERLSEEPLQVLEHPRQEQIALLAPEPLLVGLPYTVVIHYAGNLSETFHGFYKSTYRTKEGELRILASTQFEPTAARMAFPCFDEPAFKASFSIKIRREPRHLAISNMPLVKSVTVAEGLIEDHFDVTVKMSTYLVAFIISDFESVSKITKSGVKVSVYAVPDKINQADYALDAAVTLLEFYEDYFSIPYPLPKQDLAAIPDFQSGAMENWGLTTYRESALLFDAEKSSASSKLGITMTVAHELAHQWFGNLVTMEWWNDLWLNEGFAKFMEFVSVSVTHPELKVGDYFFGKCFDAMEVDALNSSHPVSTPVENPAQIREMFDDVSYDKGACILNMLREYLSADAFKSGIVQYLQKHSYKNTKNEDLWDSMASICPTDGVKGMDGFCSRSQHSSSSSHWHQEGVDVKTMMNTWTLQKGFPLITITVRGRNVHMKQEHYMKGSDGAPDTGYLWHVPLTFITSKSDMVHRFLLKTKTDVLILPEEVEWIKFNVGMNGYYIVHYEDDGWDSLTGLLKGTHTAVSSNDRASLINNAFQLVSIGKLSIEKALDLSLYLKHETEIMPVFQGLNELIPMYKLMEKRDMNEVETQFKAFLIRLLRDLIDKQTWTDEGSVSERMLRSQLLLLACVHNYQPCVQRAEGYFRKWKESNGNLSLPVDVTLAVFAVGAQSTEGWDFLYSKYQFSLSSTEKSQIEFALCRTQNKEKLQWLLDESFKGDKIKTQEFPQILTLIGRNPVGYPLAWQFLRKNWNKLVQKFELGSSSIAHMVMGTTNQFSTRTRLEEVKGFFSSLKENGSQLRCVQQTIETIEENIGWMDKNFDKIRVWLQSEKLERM
rRNA inh HTS: inhibits bacterial ribosomal RNA function over humanized ribosomes | E. coli WT GFP vs humanized-ribosome RFP mutants, fluorescence, 24 h; hits give low values; DMSO median 0, no signal -100 | GFP signal change (wild-type ribosome), % (test concentration not listed) | actives 1.6% (n = 350,000);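 active = significant combined selectivity score with lowered wild-type GFP, culture density cut under 30%, mutant RFP and density less affected; inactive = any of these conditions unmet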
PvdQ inh: blocks Pseudomonas aeruginosa PvdQ acylase activity. purified PvdQ acylase, fluorescence plate reader. inhibition, % at 10 µM. actives 0.063% (n = 340,000). AID 488965; in the data active = inhibition above about 30%, passing the limit was not always enough
Numbers stand for hits. Shown are actives, neighbours in structure and some others; about 2.1% of the full set was active somewhere.

For CC(C)[C@@H]1C(=O)N[C@@H](c2ccc3c(c2)OCO3)C/C=C/C[C@H](C)Oc2ccccc2C(=O)N1C the results were rRNA inh HTS inactive.
Screening CCN(C(=O)COC(=O)c1cnc(C)cn1)C1CCS(=O)(=O)C1 (stereo not given) returned F508del corr inactive, ERAP1 inh 69.0, rRNA inh HTS inactive and PvdQ inh inactive.
`O=C(CSc1ccccc1)N/N=C/c1ccccc1O` gave F508del corr inactive, ARNT TACC3 PPI inactive, ERAP1 inh inactive, rRNA inh HTS -19 and PvdQ inh inactive.
`COc1ccc(S(=O)(=O)Nc2ccc3c(c2)C(=O)N([C@H](C)CO)C[C@@H](C)[C@@H](CN(C)C(=O)Nc2ccccc2)O3)cc1` gave F508del corr inactive, ARNT TACC3 PPI inactive, ERAP1 inh inactive and rRNA inh HTS inactive.
Screening C[C@H](CO)N1C[C@H](C)[C@H](CN(C)C(=O)Nc2ccccc2)Oc2ncc(C3=CCCC3)cc2C1=O returned F508del corr inactive, ARNT TACC3 PPI inactive, ERAP1 inh inactive and rRNA inh HTS inactive.
O=C(COc1ccc(Cl)cc1Cl)N/N=C/CCc1ccccc1 was read as ARNT TACC3 PPI inactive and PvdQ inh inactive.
Screening O=C(N/N=C/c1c(O)ccc2ccccc12)c1cccnc1 returned ARNT TACC3 PPI 59, ERAP1 inh inactive, rRNA inh HTS inactive and PvdQ inh inactive.
Screening C[C@@H]1CN([C@@H](C)CO)C(=O)Cc2cc(NC(=O)Cn3cnnn3)ccc2O[C@H]1CN(C)CC1CC1 returned F508del corr inactive, ARNT TACC3 PPI inactive, ERAP1 inh inactive and rRNA inh HTS inactive.
`O=C(Cn1c(C(=O)NCC2CCCO2)cc2sccc21)c1ccccc1` (stereo not given) gave F508del corr inactive, ARNT TACC3 PPI inactive, ERAP1 inh inactive and PvdQ inh inactive.
`CCCNC(=O)C[C@H]1CC[C@H]2[C@@H](COC[C@H](O)CN2C(=O)c2cc(Cl)cc(Cl)c2)O1` gave F508del corr inactive, ARNT TACC3 PPI inactive, ERAP1 inh inactive and rRNA inh HTS inactive.
COc1ccc(C(=O)OCC(=O)c2cc(OC)ccc2OC)c(OC)c1 was read as ARNT TACC3 PPI inactive and PvdQ inh inactive.
For O=C(NC1CC1)c1cc(Cl)ccc1[N+](=O)[O-] the results were ARNT TACC3 PPI inactive and PvdQ inh inactive.
Cc1ccc2c(CN3CCN(S(=O)(=O)c4ccc(Cl)cc4)CC3)cc(=O)oc2c1C was read as F508del corr 19, ARNT TACC3 PPI inactive, ERAP1 inh inactive, rRNA inh HTS inactive and PvdQ inh inactive.
Screening CC1CCN(S(=O)(=O)N2CCCC(C(=O)NCc3ccccc3Cl)C2)CC1 (stereo not given) returned F508del corr 9.6, ARNT TACC3 PPI inactive, ERAP1 inh inactive, rRNA inh HTS inactive and PvdQ inh inactive.
CSc1cccc(NC(=O)CSc2nc3ccccc3o2)c1 was read as F508del corr inactive, ARNT TACC3 PPI inactive, ERAP1 inh inactive, rRNA inh HTS -25 and PvdQ inh inactive.
`CC(=O)N1CC2(C1)[C@H](c1ccc(-c3cccc(C#N)c3)cc1)[C@H](CO)N2CCC(F)(F)F` gave F508del corr inactive, ERAP1 inh inactive and rRNA inh HTS inactive.
CN1CCN(c2ccc(NC(=O)c3sc4ccccc4c3Cl)cc2)CC1 was read as F508del corr inactive, ARNT TACC3 PPI inactive, ERAP1 inh inactive, rRNA inh HTS -25.0 and PvdQ inh inactive.
For O=C(c1ccccn1)N1C[C@H]2[C@@H](c3ccccc31)[C@H](CO)N2C(=O)C1CCCC1 the results were F508del corr inactive, ARNT TACC3 PPI inactive, ERAP1 inh inactive and rRNA inh HTS inactive.
For C[C@@H]1CN([C@@H](C)CO)S(=O)(=O)c2ccc(-c3cccc(C#N)c3)cc2O[C@H]1CN(C)C(=O)c1ccc(F)cc1 the results were F508del corr inactive, ARNT TACC3 PPI inactive, ERAP1 inh inactive and rRNA inh HTS inactive.
CN1C(=O)c2cc(NC(=O)C3CCC3)ccc2OC[C@@H]2O[C@@H](CC(=O)NCC3CCCCC3)CC[C@@H]21 was read as F508del corr inactive, ERAP1 inh inactive and rRNA inh HTS inactive.
`CCCC#Cc1ccc([C@H]2[C@@H](CO)N3C(=O)CN(S(=O)(=O)Cc4ccccc4)C[C@@H]23)cc1` gave F508del corr inactive, ERAP1 inh inactive and rRNA inh HTS inactive.
CNC[C@@H]1OCCCC[C@H](C)Oc2ccc(NS(=O)(=O)c3ccc(F)cc3)cc2C(=O)N([C@@H](C)CO)C[C@H]1C was read as F508del corr inactive and rRNA inh HTS inactive.
For COC(=O)c1ccc(COC(=O)c2ccccc2OC)cc1 the results were PvdQ inh inactive.
`CCOC(=O)N1CCN(c2ccc(Cl)cc2)CC1` gave ARNT TACC3 PPI inactive, ERAP1 inh inactive, rRNA inh HTS inactive and PvdQ inh 44.
`Nc1nc(Nc2ccccc2F)nc(N2CCOCC2)c1[N+](=O)[O-]` gave F508del corr inactive, ARNT TACC3 PPI inactive, ERAP1 inh inactive, rRNA inh HTS -19.9 and PvdQ inh inactive.
Screening Cc1cccc(NCC(=O)NNC(=S)Nc2ccccc2)c1 returned F508del corr inactive, ARNT TACC3 PPI 47, ERAP1 inh inactive, rRNA inh HTS inactive and PvdQ inh inactive.
COCCn1c(=O)[nH]c(=O)c2c1nc(-c1ccc(-c3ccc(Cl)cc3[N+](=O)[O-])o1)n2Cc1ccccc1 was read as ARNT TACC3 PPI inactive, ERAP1 inh inactive and PvdQ inh inactive.
O=C(COc1ccc(Cl)cc1Cl)N/N=C/c1ccc[nH]1 was read as F508del corr inactive, ARNT TACC3 PPI inactive, ERAP1 inh inactive, rRNA inh HTS -22 and PvdQ inh inactive.
C(=N\Nc1nc2ccccc2[nH]1)/c1cccc2nccnc12 was read as ARNT TACC3 PPI inactive, ERAP1 inh inactive, rRNA inh HTS -31 and PvdQ inh inactive.
`O=C(CCSCCC(=O)NN=Cc1ccccc1O)NN=Cc1ccccc1O` gave F508del corr inactive, ERAP1 inh inactive, rRNA inh HTS inactive and PvdQ inh inactive.
`COc1ccc(NC(=O)CN(c2ccccc2)S(=O)(=O)c2ccccc2)c(OC)c1` gave F508del corr inactive, ARNT TACC3 PPI inactive, ERAP1 inh inactive, rRNA inh HTS -24 and PvdQ inh inactive.
For CCC(=O)N[C@H]1C=C[C@@H](CC(=O)NCc2ccc(OC)cc2)O[C@H]1CO the results were F508del corr inactive, ARNT TACC3 PPI inactive, ERAP1 inh inactive and rRNA inh HTS inactive.
Screening CCOC(=O)c1oc2ccc(S(=O)(=O)n3nc(-c4ccc(OC)cc4)cc3N)cc2c1C returned F508del corr inactive, ARNT TACC3 PPI inactive, rRNA inh HTS inactive and PvdQ inh inactive.
